Measurements taken from PubChem BioAssay AID2615 (Southern Research Specialized Biocontainment Screening …, 2010).
Activity calls are given as the source filed them. No rule for the calls is given here.

Test: SV40 cytopathic effect inhibition and cytotoxicity, confirmation, SV40 T antigen inhibitor project, BSC cells (AID 2615)
Conditions: outcome: CPE inhibition; viability: CPE inhibition, viability, at 100 µM, stronger effect = lower value

Row | SMILES | viability | outcome
1 | ClC(Cl)(c1nnnn1-c1ccccc1)c1nnnn1-c1ccccc1 | 0.34% | –
2 | CCN(CC)C(=O)c1ccc2nc(N)sc2c1 | 87.6% | inactive
3 | COc1ccc(-n2nnnc2C(Cl)(Cl)c2nnnn2-c2ccc(OC)cc2)cc1 | 6.3% | inactive
4 | Nc1nc2ccc(C(=O)N3CCCCC3)cc2s1 | 103% | inactive
5 | Nc1nc2ccc(C(=O)N3CCOCC3)cc2s1 | 101% | inactive
6 | ClC(Cl)(c1nnnn1-c1ccc(Br)cc1)c1nnnn1-c1ccc(Br)cc1 | -0.31% | inactive
7 | Nc1nc2ccc(S(=O)(=O)N3CCCCC3)cc2s1 | 0.95% | inactive
8 | Cc1cc(C)c2c(=O)n(CC(=O)Nc3cccc(Cl)c3C)sc2n1 | 2.65% | inactive
9 | Cc1ccc2c(c1)C1C=CCC1C(C(=O)O)N2 (configuration not stated) | 41.3% | inactive
